# From PubChem
# A selection: hits, their analogues and other compounds. The true share with any hit is near 20%.
# Shiga toxin inh: blocks Shiga toxin action in Vero cells; inhibition, % at 38.7 µM; 290,000 tested, 9.2% active; AID 2315; Vero cells, Shiga toxin protein synthesis inhibition reporter; in the data active = inhibition mostly above about 28%, no sharp cut-off; inactive = mostly below about 43%; also: 0% is about no effect
# Pf growth 48h: inhibits P. falciparum growth in the first generation, 48 h; P. falciparum luciferase growth in erythrocytes, 48 h; Potency, µM (titrated, usually from 28.7 µM), inactives show at the highest dose activity change, negative = inhibition, most hits filed as inhibitors; 310,000 tested, 5.9% active; AID 504832; also: potency is read from the fitted curve at half-maximal effect; % is scaled to controls: 0 for no effect and ±100 for the full control effect
#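 Cell-based growth assay: transgenic P. falciparum expressing firefly luciferase, cultured in red cells within RPMI 1640 containing 0.5% w/v Albumax, 24 mM bicarbonate and gentamycin. A drop in luciferase activity indicates inhibition.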
# Pf growth 96h: P. falciparum growth inhibition at 96 hours; P. falciparum luciferase reporter growth, 96 h; Potency, µM (series often up to 28.7 µM), without a hit: top-dose activity change, negative = inhibition, most hits filed as inhibitors; 320,000 tested, 6.9% active; AID 504834; also: potency is read from the fitted curve at half-maximal effect; % is scaled to controls: 0 for no effect and ±100 for the full control effect
#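 96 h incubation, 37 C, 5% CO2, of luciferase-reporter P. falciparum-infected RBCs (2% hematocrit, 0.05% parasitemia final) with test compounds; endpoint luminescence.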
# HCMV inh: blocks human cytomegalovirus replication; HFF cells, HCMV-luciferase reporter, 72 h; hits give low values; activity change, negative = inhibition, % at 57.5 µM; 410,000 tested, 4.5% active; AID 1259415; in the data active = activity change below about -60%; inconclusive = no clear call, values can overlap the other calls; inactive = above about -39%; also: % is scaled to controls: 0 for no effect and ±100 for the full control effect
#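 HFF cells seeded 16 h at 37C, treated with compounds, infected with luciferase-reporter HCMV at MOI 1 PFU/cell; luciferase read at 72 h post infection, normalized to buffer-only and Salinomycin controls.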
# CHX counter: counter-screen for Shiga toxin inhibitors: cycloheximide protein synthesis inhibition. cell reporter, cycloheximide protein synthesis inhibition counterscreen. max response, %. 300,000 tested, 12% active. AID 2314; in the data active = max response mostly above about 13%, no sharp cut-off; inactive = mostly below about 14%; also: read at 38.3 µM for the half of the compounds with a filed dose; 0% is about no effect
# Active calls of the source: *; i = inactive; ? = inconclusive; . = no result given; [ ] = another dose, or the depositor's remark. Unless noted, calls follow the shape of the dose curve; as a rule, active = well fitted inhibition curve with a large enough effect; inconclusive = small, poorly fitted or top-dose-only effect, or another doubt; inactive = no such curve, though single readings can be large or run the other way.
SMILES,Shiga toxin inh,Pf growth 48h,Pf growth 96h,HCMV inh,CHX counter
CN1CN(c2ccccc2)C2(CCN(CCCSc3ccccc3NC(=O)/C=C/c3ccccc3)CC2)C1=O,.,.,.,-66.2*,.
C[C@H](O)C#Cc1ccc2c(c1)O[C@@H](CN(C)Cc1ccc(-c3ccccc3)cc1)[C@H](C)CN([C@@H](C)CO)S2(=O)=O,.,.,.,-81.8*,.
C/C(=N\NC(=O)c1cnccn1)c1ccc([N+](=O)[O-])cc1,9.7,136.2%,0.5%,-29.0,20.0*
COc1ccc(-c2c[n+](CC(=O)OC3CC(C)CCC3C(C)C)c3n2CCC3)cc1 (centres undefined),-15.8,?,?,-99.7*,-1.3
Cc1c(C#N)c(O)n(C)c(=O)c1N=Nc1ccc(S(N)(=O)=O)cc1,107.7*,22.9%,23.7%,?,27.1
O=c1cnn(Cc2c(Cl)cccc2Cl)c2ccccc12,-3.8,13.1µM*,9.28µM*,-37.8,-3.1
Cc1ccc(CNC(=O)Cn2cccc2C(=O)c2ccccc2C)cc1,38.2,15.1%,-19.4%,25.4,15.8
COc1ccc(Cl)c(-c2cc(C(=O)NC(C)C)[nH]n2)c1,.,.,.,-34.2,.
COc1ccc(NC(=O)CSc2nnc(NC(=O)CN3CCOCC3)s2)cc1,4.9,?,?,-28.3,-3.0
O=C(NNC(=O)c1cccs1)c1ccc(Cl)c(Cl)c1,23.7,24.7%,?,10.4,-1.4
COc1ccc2cc(C(=O)C3CCCN(C(=O)CSc4nnc(C)o4)C3)ccc2c1 (centres undefined),-2.3,-11.7%,?,-65.7*,5.4
COc1ccc(S(=O)(=O)N2c3ccc(Cl)cc3[C@](O)(c3ccccc3Cl)[C@@H]2C(=O)N2CCC[C@H]2C(N)=O)cc1OC,.,?,9.53µM*,.,.
Cc1cc(NC(=O)c2cccc(S(=O)(=O)Nc3cccc(C(=O)O)c3)c2)no1,3.9,16.2%,?,67.3,6.4
Cc1ccc(NC(=O)c2cccc(OC(F)F)c2)c(OC(F)F)c1,16.5,22.7%,54.2%,?,15.9
Cc1sc(NC(=O)CN(C)C2CCCCC2)nc1-c1ccc2c(c1)CCN2S(=O)(=O)c1ccccc1,-8.5,.,2.94µM*,.,-3.9
Cc1ccc(C(=O)NC(=S)NCC2CCCO2)cc1Br (centres undefined),78.1*,70.2%,76.1%,29.3,52.4*
Cc1ccc(C)c(NC(=O)CCC(=O)NNC(=O)COc2cc(C)ccc2C)c1,-3.4,-0.7%,8.0%,-0.1,1.3
COc1ccc(C(=O)CCC(=O)O)cc1,20.7,.,?,-11.7,-0.9
Cc1nn(C)c(C)c1CN(Cc1nc(CCC(C)C)no1)C(C)C,-2.5,?,38.9%,-83.1*,2.1
COc1ccc(NC(=O)c2cnc3sccn3c2=O)cc1,42.9*,107.5%,44.7%,126.9,27.3*
O=C(N/N=C/c1ccco1)c1ccc(OCc2ccccc2)cc1,0.8,?,-43.1%,22.0,11.1*
CC1CCCN(C(=O)c2ccc3c(=O)n(Cc4ccc5c(c4)OCO5)c(=S)[nH]c3c2)C1 (centres undefined),-14.5,-28.5%,7.38µM*,-86.8*,-2.4
Clc1cccc(Nc2nc(-c3cccnc3)cs2)c1,90.9*,?,36.2%,75.0,40.3*
COc1cc(N=Nc2ccccc2C(=O)O)ccc1O,14.1,?,?,?,5.0
S=C(Nc1ccc(Cl)cc1)NC1CCCCC1,67.6*,?,-33.8%,-30.3,40.8*
SMILES,Shiga toxin inh,Pf growth 48h,Pf growth 96h,HCMV inh,CHX counter
COC(=O)c1ccc(C23CC4(C2)[C@H](CN(C)[C@@H]4c2ccccc2)C3c2ccc(C(F)(F)F)cc2)cc1 (some centres undefined),-21.3,10.4µM*,?,188.4,-4.7
O=C(Nc1nnc2n1CCS2)c1ccccc1C(F)(F)F,.,.,.,10.1,.
Oc1[nH]c2ccc(Br)cc2c1N=Nc1ccc(C(F)(F)F)cn1,38.9,?,9.28µM*,48.0,5.7
CCCNC(=O)C1(C)CCN(C(=O)C(c2ccccc2)c2ccccc2)C1 (centres undefined),.,.,.,-27.5,.
COc1ccc(C(=O)N(Cc2ccco2)Cc2ccccc2F)cc1Cl,.,.,.,-31.9,.
CC(C)(C)[C@H]1C=C(C(=O)NC2CC2)O[C@@H](OCc2ccc(CO)cc2)C1,-7.3,?,?,1.6,0.4
CC[C@H](OC(C)=O)C(C[C@H](C)N(C)C)(c1ccccc1)c1ccccc1,.,.,.,-86.5*,.
Cc1cc(OCC(=O)N(Cc2ccc(N(C)C)cc2)C2CCS(=O)(=O)C2)cc(C)c1Cl (centres undefined),.,.,.,-0.1,.
O=C(NC1CCCCC1)OC[C@@H]1CSCCS(=O)(=O)N1,.,.,.,-5.2,.
COc1ccc(CNC(=O)C23CN(Cc4ccccc4)CC2C(c2ccc([N+](=O)[O-])cc2)=NO3)cc1 (centres undefined),-8.4,6.57µM*,13.1µM*,18.2,-2.7
O=[N+]([O-])c1cc(C(F)(F)F)cc([N+](=O)[O-])c1NCCNC(=S)Nc1ccc(Cl)c(Cl)c1,-2.9,9.28µM*,?,-92.7*,6.1
COc1ccc(-c2nc(CSCC(=O)NC3CCN(Cc4ccccc4)CC3)c(C)o2)cc1OC,-5.1,?,10.4µM*,-10.6,14.1
Cc1ccc(N2CC(NC(=O)C(=O)c3c[nH]c4ccccc34)CC2=O)cc1C (centres undefined),.,13.2%,15.1%,17.3,.
NC(=O)N(N)c1nc(N2CCCC2)nc(N2CCCC2)n1,.,10.8%,-16.8%,2.4,.
Cc1cccc(C(=O)NCCC(=O)NCc2ccccc2Cl)c1,.,-5.6%,-2.0%,-35.7,.
CC(=O)c1cc(-c2ccc(F)cc2)n(CC(=O)Nc2cc(C)cc(C)c2)c1C,.,.,.,0.0,.
C=CCOc1ccc(/C=N/NC(=O)CN2CCCCC2)cc1OC,-8.0,-16.8%,-23.9%,13.1,1.0
O=C(Nc1ccc(N2CCOCC2)c(Cl)c1)c1ccco1,46.2,2.2%,-118.7%,73.7,33.7*
Cc1ccc(NC(=O)CN(C)C(=O)CSc2nc(C)cs2)cc1,-8.2,-9.0%,-4.4%,61.0,0.3
Clc1nc2c(ccc3ccccc32)[nH]1,71.3*,111.2%,95.2%,58.6,41.0*
Cc1cc(=O)[nH]c(N2CCCC2)n1,-6.9,-4.3%,11.7µM*,20.8,-3.3
COc1ccc(CNC(=O)CN(c2ccc(C(C)C)cc2)S(=O)(=O)c2c(C)nn(C)c2C)cc1,.,.,.,-16.9,.
CCN(Cc1ccccc1)Cc1ccc(OCc2ccccc2)cc1,25.8,37.7%,2.7%,-15.8,15.0*
COC(=O)CCn1nnc(-c2ccc(C(C)C)cc2)n1,-10.8,?,?,-62.4*,-4.7
CCn1c(=O)c2cc(C(=O)Nc3cc(F)ccc3F)sc2c2ccccc21,.,.,.,-31.8,.
COc1ccccc1C(=O)Nc1cc(C)on1,.,108.9%,15.6%,77.0,44.8*
Fc1ccc(NC(=S)N2CCCC2)cc1,.,.,.,33.5,.
N#C/C(=C/c1cn(-c2ccccc2)nc1-c1cccc(S(=O)(=O)N2CCCC2)c1)C(=O)NCc1ccco1,34.1*,10.4µM*,10.4µM*,1.7,9.4
